# Assay results taken from the supplement of paper PMC11634586.
# Unmarked numbers belong to inactive results.
# Tested on: NCI-H1688
# Experiment: inhibition of cell viability relative to untreated control (fraction); higher = stronger growth inhibition, active = 0.5 or more
# Details: 30 µM; 24 h
# In short: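 NCI-H1688 small cell lung cancer cells were seeded at 3 × 10^3 cells/well in 96-well plates and treated 24 h later with a natural compound library (TargetMol) at 30 µM for 24 h, at 37°C with 5% CO2. Viability was read in triplicate with Cell Counting Kit-8 as absorbance at 450 nm. Inhibition of cell viability is expressed as a fraction, derived from viability normalised to the untreated control.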
row,SMILES,inhibition of cell viability
1,C[C@H](CCC(=O)O)[C@H]1CC[C@H]2[C@@H]3C[C@H](O)[C@@H]4C[C@H](O)CC[C@]4(C)[C@H]3CC[C@]12C [Hyodeoxycholic acid (HDCA)],-0.163
2,O=C(O)CCc1ccc(O)cc1 [Phloretic acid],0.081
3,CC[C@H]1OC(=O)[C@H](C)[C@@H](O[C@H]2C[C@@](C)(OC)[C@@H](O)[C@H](C)O2)[C@H](C)[C@@H](O[C@@H]2O[C@H](C)C[C@H](N(C)C)[C@H]2O)[C@](C)(O)C[C@@H](C)[C@@H]2N[C@@H](COCCOC)O[C@H]([C@H]2C)[C@]1(C)O [Dirithromycin],0.0389
4,CC[C@@]1(O)C(=O)OCc2c1cc1n(c2=O)Cc2cc3cc(O)ccc3nc2-1 [Hydroxy Camptothecine],0.97 (active)
5,N[C@@H](Cc1cc(I)c(Oc2ccc(O)c(I)c2)c(I)c1)C(=O)O [Lyothyronine],0.0198
6,C[C@]12CCC(=O)C=C1CC[C@@H]1[C@@H]2CC[C@@]2(C)[C@H]1CC[C@]2(O)C(=O)CO [Cortodoxone],-0.112
7,O=c1[nH]cnc2c1ncn2[C@H]1C[C@H](O)[C@@H](CO)O1 [2'-Deoxyinosine],-0.00407
8,COc1cc(O)c(C(C)=O)c(OC)c1 [Xanthoxyline],-0.308
9,CC1(C)CCC[C@]2(C)[C@H]3CC(=O)O[C@]3(C)CC[C@@H]12 [Sclareolide],0.206
10,NC(=O)c1cccnc1 [Nicotinamide],0.0846
